The full ranking holds about 16,000 sequences; the median of “rpm ratio (pull-down/input)” is about 0.5, and the highest 2% start at about 5.5. The full list was thinned out, with the highest values kept by preference.
biological target: T1, MBP-FoxP3dN (Mus musculus, UniProt Q99JB6 188-423); assay: PD-seq (MBP pull-down with sequencing); 20 mM Tris-HCl pH 7.5, 100 mM NaCl, 1.5 mM MgCl2, 0.4 uM protein, 0.1 uM dsDNA library, 30 min, room temperature, amylose pull-down; high values mean tight binding; details: protein: recombinant; tags: His6-MBP; chain copies: 2; dsDNA, one strand shown
T1 sequence: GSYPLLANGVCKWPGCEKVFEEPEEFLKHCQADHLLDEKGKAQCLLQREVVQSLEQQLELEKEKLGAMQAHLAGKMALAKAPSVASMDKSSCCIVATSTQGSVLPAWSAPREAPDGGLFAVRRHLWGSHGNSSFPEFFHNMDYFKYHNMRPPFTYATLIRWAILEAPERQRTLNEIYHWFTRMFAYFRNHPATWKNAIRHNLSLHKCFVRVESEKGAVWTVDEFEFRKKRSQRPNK
In short: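 In Tris pH 7.5 buffer with NaCl and MgCl2, 0.4 µM His6-MBP-tagged mouse FoxP3 or FoxP1 fragment lacking the N-terminus, from E. coli, met 0.1 µM Klenow-filled double-stranded degenerate DNA library for 30 min at room temperature. Three washes on amylose resin followed capture of the complexes, then proteinase K release of DNA, PCR barcoding and Illumina sequencing. Binding is taken as pooled-replicate reads-per-million enrichment of pull-down relative to input.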

Sequence | binding signal
GATGATTGTTCTCCCAGCTGATGAATTTTTTATCTCGAGTAAACAAATTTTCCTAATCTTTCTGTTCAAGCGCCATCTAC | 0.243 RPM ratio (pull-down/input)
GATGATTGTTCTCCCAGCTGATGAATTACCACCCTCGAGTAAACAAATTTTCCTAATCTTTCTGTTCAAGCGCCATCTAC | 0.312 RPM ratio (pull-down/input)
GATGATTGTTCTCCCAGCTGATGAATTTTGTTGGTCGAGTAAACAAATTTTCCTAATCTTTCTGTTCAAGCGCCATCTAC | 7.07 RPM ratio (pull-down/input)
GATGATTGTTCTCCCAGCTGATGAATTTGCTGTTTCGAGTAAACAAATTTTCCTAATCTTTCTGTTCAAGCGCCATCTAC | 6.28 RPM ratio (pull-down/input)
GATGATTGTTCTCCCAGCTGATGAATTAGTTATGTCGAGTAAACAAATTTTCCTAATCTTTCTGTTCAAGCGCCATCTAC | 3.79 RPM ratio (pull-down/input)
GATGATTGTTCTCCCAGCTGATGAATTTTCAACTTCGAGTAAACAAATTTTCCTAATCTTTCTGTTCAAGCGCCATCTAC | 0.307 RPM ratio (pull-down/input)
GATGATTGTTCTCCCAGCTGATGAATTGGCCCTCTCGAGTAAACAAATTTTCCTAATCTTTCTGTTCAAGCGCCATCTAC | 0.358 RPM ratio (pull-down/input)
GATGATTGTTCTCCCAGCTGATGAATTGTCTTCTTCGAGTAAACAAATTTTCCTAATCTTTCTGTTCAAGCGCCATCTAC | 0.478 RPM ratio (pull-down/input)
GATGATTGTTCTCCCAGCTGATGAATTGCATTGTTCGAGTAAACAAATTTTCCTAATCTTTCTGTTCAAGCGCCATCTAC | 4.05 RPM ratio (pull-down/input)
GATGATTGTTCTCCCAGCTGATGAATTGATCAAGTCGAGTAAACAAATTTTCCTAATCTTTCTGTTCAAGCGCCATCTAC | 0.245 RPM ratio (pull-down/input)
GATGATTGTTCTCCCAGCTGATGAATTTTGCCCTTCGAGTAAACAAATTTTCCTAATCTTTCTGTTCAAGCGCCATCTAC | 1.57 RPM ratio (pull-down/input)
GATGATTGTTCTCCCAGCTGATGAATTGTAGCATTCGAGTAAACAAATTTTCCTAATCTTTCTGTTCAAGCGCCATCTAC | 5.76 RPM ratio (pull-down/input)
GATGATTGTTCTCCCAGCTGATGAATTATTTGTCTCGAGTAAACAAATTTTCCTAATCTTTCTGTTCAAGCGCCATCTAC | 2.46 RPM ratio (pull-down/input)
GATGATTGTTCTCCCAGCTGATGAATTTAGCAGGTCGAGTAAACAAATTTTCCTAATCTTTCTGTTCAAGCGCCATCTAC | 0.708 RPM ratio (pull-down/input)
GATGATTGTTCTCCCAGCTGATGAATTCTGGAATTCGAGTAAACAAATTTTCCTAATCTTTCTGTTCAAGCGCCATCTAC | 0.579 RPM ratio (pull-down/input)
GATGATTGTTCTCCCAGCTGATGAATTGTTTACATCGAGTAAACAAATTTTCCTAATCTTTCTGTTCAAGCGCCATCTAC | 8.09 RPM ratio (pull-down/input)

Sequence | binding signal
GATGATTGTTCTCCCAGCTGATGAATTTGTGGTGTCGAGTAAACAAATTTTCCTAATCTTTCTGTTCAAGCGCCATCTAC | 6.2 RPM ratio (pull-down/input)
GATGATTGTTCTCCCAGCTGATGAATTACTTAACTCGAGTAAACAAATTTTCCTAATCTTTCTGTTCAAGCGCCATCTAC | 0.277 RPM ratio (pull-down/input)
GATGATTGTTCTCCCAGCTGATGAATTTCCCATGTCGAGTAAACAAATTTTCCTAATCTTTCTGTTCAAGCGCCATCTAC | 0.287 RPM ratio (pull-down/input)
GATGATTGTTCTCCCAGCTGATGAATTGATTTGATCGAGTAAACAAATTTTCCTAATCTTTCTGTTCAAGCGCCATCTAC | 0.64 RPM ratio (pull-down/input)
GATGATTGTTCTCCCAGCTGATGAATTCTATGTGTCGAGTAAACAAATTTTCCTAATCTTTCTGTTCAAGCGCCATCTAC | 1.96 RPM ratio (pull-down/input)
GATGATTGTTCTCCCAGCTGATGAATTTGTTGGCTCGAGTAAACAAATTTTCCTAATCTTTCTGTTCAAGCGCCATCTAC | 7 RPM ratio (pull-down/input)
GATGATTGTTCTCCCAGCTGATGAATTTGTAAAATCGAGTAAACAAATTTTCCTAATCTTTCTGTTCAAGCGCCATCTAC | 0.357 RPM ratio (pull-down/input)
GATGATTGTTCTCCCAGCTGATGAATTATGGCTCTCGAGTAAACAAATTTTCCTAATCTTTCTGTTCAAGCGCCATCTAC | 0.643 RPM ratio (pull-down/input)
GATGATTGTTCTCCCAGCTGATGAATTACCACGCTCGAGTAAACAAATTTTCCTAATCTTTCTGTTCAAGCGCCATCTAC | 0.466 RPM ratio (pull-down/input)
GATGATTGTTCTCCCAGCTGATGAATTACTTGTTTCGAGTAAACAAATTTTCCTAATCTTTCTGTTCAAGCGCCATCTAC | 0.804 RPM ratio (pull-down/input)
GATGATTGTTCTCCCAGCTGATGAATTTATCTGATCGAGTAAACAAATTTTCCTAATCTTTCTGTTCAAGCGCCATCTAC | 0.374 RPM ratio (pull-down/input)
GATGATTGTTCTCCCAGCTGATGAATTAGCTAAGTCGAGTAAACAAATTTTCCTAATCTTTCTGTTCAAGCGCCATCTAC | 0.231 RPM ratio (pull-down/input)
GATGATTGTTCTCCCAGCTGATGAATTTTGTGCTTCGAGTAAACAAATTTTCCTAATCTTTCTGTTCAAGCGCCATCTAC | 1.87 RPM ratio (pull-down/input)
GATGATTGTTCTCCCAGCTGATGAATTAGTTGTCTCGAGTAAACAAATTTTCCTAATCTTTCTGTTCAAGCGCCATCTAC | 5.87 RPM ratio (pull-down/input)
GATGATTGTTCTCCCAGCTGATGAATTGCCATTTTCGAGTAAACAAATTTTCCTAATCTTTCTGTTCAAGCGCCATCTAC | 1.02 RPM ratio (pull-down/input)
GATGATTGTTCTCCCAGCTGATGAATTTGCCGCATCGAGTAAACAAATTTTCCTAATCTTTCTGTTCAAGCGCCATCTAC | 1.35 RPM ratio (pull-down/input)

From paper PMC12820563, “FoxP3 forms a head-to-head dimer in vivo and stabilizes its multimerization on adjacent microsatellites”
